SKKanGAS inh = S. pyogenes SKKanGAS growth inhibitors in kanamycin, primary screen, streptokinase expression inhibitor project, SKKanGAS strain, BacTiter-Glo luminescence | AID 1662, 2009 | inhibition, % at 7.5 µM | actives 1.3% (n = 300,000) | 6 h;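 active means mean replicate score, as percent of positive control median, at least 50; inconclusive means mean below 50 but one replicate at or above 50; inactive means mean and every replicate below 50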;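 further: strain carries kanamycin resistance gene driven by streptokinase promoter and grows in 40 µg/ml kanamycin; loss of luminescence reflects streptokinase promoter inhibition or plain growth inhibition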
CSC inhib = cancer stem cell viability inhibitors, primary screen, luminescence. cancer stem cell-like cells viability. inhibition, % at 7.5 µM. actives 1.1% (n = 300,000); in the data active means inhibition above about 75%; inconclusive means no clear call, values can overlap the other calls; tested in HMLE shEcad cells
MPTP inh = mitochondrial permeability transition pore inhibitors, primary screen, biochemical, isolated mouse mitochondria, absorbance | Ca2+ swelling absorbance, 30 min | inhibition, % at 10 µM | actives 1.4% (n = 360,000);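 active means inhibition of 50% or more, scaled per plate between neutral and stimulator controls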
Calb FLC = C. albicans growth inhibition with fluconazole, primary screen, CaCi-2 strain, Alamar Blue fluorescence. C. albicans CaCi-2 (fluconazole-resistant clinical isolate) + fluconazole, 48 h. growth inhibition, % (test concentration not listed). actives 0.57% (n = 300,000);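 active means growth inhibition above about 58% in most replicates, limit read from the data, passing the limit was not always enough; inconclusive means exactly half the replicates above a set limit; inactive means most replicates below a set limit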;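 further: all wells also contain fluconazole at 8 µg/ml as a sub-toxic cotreatment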
Mdm2 MdmX PPI = inhibitors of human Mdm2-MdmX association, primary screen, cell-based, luminescence, split luciferase, SaOS-2, uHTS. Protein Mdm4 (Homo sapiens) + E3 ubiquitin-protein ligase Mdm2 (Homo sapiens), …. SaOS-2 split-luciferase Mdm2/MdmX complementation. actives 3% (n = 330,000). inhibition, % at 8 µM;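 active means inhibition of at least 50% at 8 µM in the primary screen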
Target sequence (O15151 whole entry, looked up): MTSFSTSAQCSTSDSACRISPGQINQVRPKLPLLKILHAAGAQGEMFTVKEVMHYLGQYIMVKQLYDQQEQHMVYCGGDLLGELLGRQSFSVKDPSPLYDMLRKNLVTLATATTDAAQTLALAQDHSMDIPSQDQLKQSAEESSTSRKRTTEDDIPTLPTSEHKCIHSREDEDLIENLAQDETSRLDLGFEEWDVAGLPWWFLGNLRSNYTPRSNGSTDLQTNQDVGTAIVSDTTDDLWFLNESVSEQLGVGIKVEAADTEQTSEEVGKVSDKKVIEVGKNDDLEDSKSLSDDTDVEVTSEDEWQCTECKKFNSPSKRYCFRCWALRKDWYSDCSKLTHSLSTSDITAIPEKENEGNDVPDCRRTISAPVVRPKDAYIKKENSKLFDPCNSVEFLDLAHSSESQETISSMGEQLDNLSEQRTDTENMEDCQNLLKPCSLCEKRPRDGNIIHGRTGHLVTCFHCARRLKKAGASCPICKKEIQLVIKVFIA
Target sequence (Q00987 whole entry, looked up): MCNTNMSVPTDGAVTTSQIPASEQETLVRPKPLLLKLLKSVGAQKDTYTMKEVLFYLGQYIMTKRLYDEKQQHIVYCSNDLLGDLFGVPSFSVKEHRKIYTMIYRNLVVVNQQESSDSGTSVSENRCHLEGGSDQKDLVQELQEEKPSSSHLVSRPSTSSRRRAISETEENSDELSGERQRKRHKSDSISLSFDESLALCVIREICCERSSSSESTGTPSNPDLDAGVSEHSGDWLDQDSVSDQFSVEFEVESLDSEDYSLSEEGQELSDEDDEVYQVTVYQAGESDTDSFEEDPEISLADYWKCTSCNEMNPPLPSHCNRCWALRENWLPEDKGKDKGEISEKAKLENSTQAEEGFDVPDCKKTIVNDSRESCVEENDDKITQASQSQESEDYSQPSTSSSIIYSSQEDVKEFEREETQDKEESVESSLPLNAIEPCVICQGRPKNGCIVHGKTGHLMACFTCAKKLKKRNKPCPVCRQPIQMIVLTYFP
Beta cell apopt = inhibitors of cytokine-induced beta cell apoptosis, primary screen, luminescence; protection from apoptosis, % (concentration not given with the values); actives 0.8% (n = 300,000); INS-1E cytokine-induced death, ATP luminescence, 48 h; percent of positive-control rescue, neutral wells zero;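 active means Every replicate reaches about 75%, or at least half do and their mean reaches it too, limit read from the data; inconclusive means At least half of replicates reach the limit but their mean does not; inactive means Under half of replicates reach the limit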;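 further: higher means more ATP so stronger rescue from cytokine killing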
Mdm2 MdmX conf = Mdm2-MdmX complex disruptors, retested hits, confirmation, luminescence, single concentration; shares compounds with Mdm2 MdmX PPI; Mdm2-MdmX binding, luminescent assay; inhibition, % at 8 µM; actives 55% (n = 10,000); AID 489028, 2010; in the data active means inhibition above about 40%
Full FLuc ctr = full-length luciferase signal inhibition, confirmation, counter-screen for Mdm2/MdmX interaction inhibitor project, cell-based, single concentration, SaOS-2. shares compounds with Mdm2 MdmX PPI. SaOS-2 full-length luciferase counterscreen, luminescence. inhibition, % at 8 µM. actives 77% (n = 6,200). AID 504607, 2011;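 active means mean inhibition at 8 µM reaching about 37%, which flags the compound as non-specific, limit read from the data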;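 further: p53-null SaOS-2 cells with luciferase driven by a doxycycline-inducible promoter; compound on cells about two nights before reading with doxycycline added after day one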
Each line names hits and unclear results; the compound was inactive in the other large screens (follow-up assays come after a bar, where shown). An excerpt weighted towards active compounds, which were near 5.4% of everything screened.

Cc1ccc(Cl)cc1N1CCN(Cc2nc3ccsc3c(=O)[nH]2)CC1	none
Cc1ccc(NC(=S)Nn2cnnc2)cc1	none
Cc1c(Cl)cccc1NC(=S)NCCc1ccc(F)cc1	none
O=C(CN1C(=O)/C(=C/c2ccccc2F)Oc2ccccc21)N1CCN(c2ccccn2)CC1	none
CC(=O)Oc1ccccc1C(=O)Nc1ccccc1	none
C=CCNS(=O)(=O)c1ccc(N2C(=O)c3ccccc3C2=O)cc1	none
N/C(CCS(=O)(=O)c1ccc(Cl)cc1)=N\OC(=O)c1ccccc1C(F)(F)F	Mdm2 MdmX PPI 94 (no result: Beta cell apopt) | Mdm2 MdmX conf 93 | Full FLuc ctr inactive
COc1ccc(C2CC(c3ccccc3)=NN2c2ccc(S(N)(=O)=O)cc2)cc1 (configuration not stated)	SKKanGAS inh inconclusive
Cc1cccc(-c2noc(CCCC(=O)NCC3CCCO3)n2)c1 (configuration not stated)	none
O=C(c1ccco1)N1CCN(C(=O)C2CCCc3c2[nH]c2ccc(Cl)cc32)CC1 (configuration not stated)	Mdm2 MdmX PPI 86.2 | Mdm2 MdmX conf 67.0 | Full FLuc ctr inactive
Cc1ccc(/C=C2\SC(=S)N(CCC(=O)N3CCCCC3)C2=O)cc1	Mdm2 MdmX PPI 72 (no result: CSC inhib) | Mdm2 MdmX conf 66 | Full FLuc ctr 122
CCN(CC)c1ccc2c(c1)oc(=O)c1c(Cl)cc(=O)oc12	Mdm2 MdmX PPI 99 | Mdm2 MdmX conf 99 | Full FLuc ctr 57
Nc1cccc2c1C(=O)N(C(=O)/C=C/c1cccc(F)c1)C2=O	Mdm2 MdmX PPI 56 | Mdm2 MdmX conf 50 | Full FLuc ctr 65
Cc1sc2ncn(CC(=O)NCCCC(=O)Nc3ccc(C(C)C)cc3)c(=O)c2c1C	Mdm2 MdmX PPI 82.3 | Mdm2 MdmX conf 42.5 | Full FLuc ctr inactive
COc1ccccc1-c1oc2ccccc2c1C#CC1(N)CCCCC1	CSC inhib 130.2, Mdm2 MdmX PPI 73.5 (no result: SKKanGAS inh, Calb FLC) | Mdm2 MdmX conf inactive
Cc1cccc(C(O)(C(=O)NNc2ccc3ccccc3n2)c2cccc(C)c2)c1	Mdm2 MdmX PPI 53.2 (no result: CSC inhib) | Mdm2 MdmX conf inactive
COc1cc(NC(=O)CSc2ccc(-c3ccccn3)nn2)cc(OC)c1	Mdm2 MdmX PPI 65 | Mdm2 MdmX conf 59 | Full FLuc ctr 57
NS(=O)(=O)c1ccc(N=Nc2ccc(O)c3ncccc23)cc1	Calb FLC 79.2, Mdm2 MdmX PPI 61.9, Beta cell apopt 120.7 | Mdm2 MdmX conf 52.1 | Full FLuc ctr 47.6
CC1(C)CCCC2(C)C1CCC1(C)OC(=O)CCC12 (configuration not stated)	none (no result: SKKanGAS inh, CSC inhib, Calb FLC, Mdm2 MdmX PPI, Beta cell apopt)
Cc1ccc(C(=O)C[n+]2ccc(Cc3ccccc3)cc2)cc1	Mdm2 MdmX PPI 52 | Mdm2 MdmX conf 44 | Full FLuc ctr 63
CC(=O)NC(c1cc(Cl)c2cccnc2c1O)C1CC1 (configuration not stated)	CSC inhib 110, Mdm2 MdmX PPI 53, Beta cell apopt 87 (no result: SKKanGAS inh, Calb FLC) | Mdm2 MdmX conf 49 | Full FLuc ctr inactive
Cc1nc2nc3c(c(=O)n2[nH]1)CCCC3	none
CC(C)OCCCn1c(=NC(=O)c2cccs2)c(C#N)cc2c(=O)n3ccccc3nc21	none
Cc1[nH]n2c(=O)cc(-c3ccc([N+](=O)[O-])cc3)nc2c1-c1ccccc1	SKKanGAS inh 102, Mdm2 MdmX PPI 66 | Mdm2 MdmX conf 66 | Full FLuc ctr 39
COc1cc(C(=O)NCCOc2ccccc2C)cc(OC)c1OC	none
CN1CCN(S(=O)(=O)c2ccc(SCCOc3ccc(Cl)cc3)nc2)CC1	Mdm2 MdmX PPI 58.6 (no result: SKKanGAS inh, CSC inhib, Calb FLC) | Mdm2 MdmX conf inactive
CCn1c(=S)[nH]c2cc(S(=O)(=O)N3CCCCC3)ccc21	Mdm2 MdmX PPI 82 | Mdm2 MdmX conf 49 | Full FLuc ctr 84
Cn1c(-c2ccc(C#N)cc2)c(C#Cc2ccccc2)c2ccccc21	none (no result: SKKanGAS inh, CSC inhib, Calb FLC, Mdm2 MdmX PPI, Beta cell apopt)
C=CCOc1ccc(C(=O)Nc2ccccc2C(=O)NCc2cccnc2)cc1	Mdm2 MdmX PPI 58 | Mdm2 MdmX conf 55 | Full FLuc ctr 61
O=C(CSc1nc(Nc2ccccc2)nc(N2CCOCC2)n1)Nc1ccccc1Cl	Mdm2 MdmX PPI 75.1 | Mdm2 MdmX conf inactive
Cc1ccccc1C(=O)NCC(c1ccco1)N1CCc2ccccc2C1 (configuration not stated)	none
O=C1CN(C(=O)CSc2nc(-c3ccccc3)cs2)c2ccccc2N1	Calb FLC inconclusive (no result: CSC inhib)
Cc1nc(NCc2ccco2)c2c(C)c(C)sc2n1	CSC inhib 98, Mdm2 MdmX PPI 100 | Mdm2 MdmX conf 96 | Full FLuc ctr 54
CCCc1cc(=O)n2[nH]cc(-c3ccc(Cl)cc3)c2n1	SKKanGAS inh 85, CSC inhib 95, Mdm2 MdmX PPI 55, Beta cell apopt 80 | Mdm2 MdmX conf 53 | Full FLuc ctr inactive
Nc1nc2c(ncn2[C@@H]2O[C@H](CNCc3ccc4ncccc4c3)[C@@H](O)[C@H]2O)c(=O)[nH]1	none (no result: SKKanGAS inh, CSC inhib, Calb FLC, Mdm2 MdmX PPI, Beta cell apopt)
CCCOc1ccc(N2C(=O)CC(N3CCN(c4nc5ccccc5s4)CC3)C2=O)cc1 (configuration not stated)	none
CN(C)CCCNC(=O)C[C@H]1C[C@H](C(=O)N2CCCCC2)[C@@]2(CCc3ccccc3)c3[nH]c4cc(-c5ccco5)ccc4c3CCN2C1=O	Mdm2 MdmX PPI 59 (no result: SKKanGAS inh, CSC inhib, Calb FLC, Beta cell apopt) | Mdm2 MdmX conf 53 | Full FLuc ctr 45
COc1cc(OC)c(OC)cc1CN1CCN(Cc2cccc(F)c2)CC1	none
N#CCC(=O)N/N=C/c1cn(Cc2cccc3ccccc23)c2ccccc12	Mdm2 MdmX PPI 65.8 | Mdm2 MdmX conf 63.5 | Full FLuc ctr 54.6
COc1ccccc1N1CCN(S(=O)(=O)c2cc(C(F)(F)F)cc(C(F)(F)F)c2)CC1	none
CCCCCn1c(=NC(=O)c2cccnc2)c(C#N)cc2c(=O)n3cccc(C)c3nc21	Mdm2 MdmX PPI 73 | Mdm2 MdmX conf 51 | Full FLuc ctr 42
COc1cc(C2c3c(n[nH]c3C)C(=O)N2c2ccc(C)cc2)ccc1O (configuration not stated)	Mdm2 MdmX PPI 69 | Mdm2 MdmX conf 72 | Full FLuc ctr 51

Source: PubChem (several laboratories)
